Reference: PubChem BioAssay

Columns and labels:
[1] = system: Botulinum neurotoxin type F light chain protease (Clostridium botulinum); assay: Clostridium botulinum type F light chain protease inhibitors, microsphere substrate cleavage, validation (AID 588459); conditions: multiplex microsphere protease substrate cleavage assay, flow cytometry; at 10 µM; active compounds read high
[2] = target: Botulinum neurotoxin type A (Clostridium botulinum) (UniProt P0DPI0); assay: BoNT/A light chain protease inhibitors, biochemical, multiplex microsphere flow cytometry, validation set (AID 588460); conditions: at 10 µM, active compounds read high
Chain of Botulinum neurotoxin type A (Clostridium botulinum) (P0DPI0 whole entry, looked up): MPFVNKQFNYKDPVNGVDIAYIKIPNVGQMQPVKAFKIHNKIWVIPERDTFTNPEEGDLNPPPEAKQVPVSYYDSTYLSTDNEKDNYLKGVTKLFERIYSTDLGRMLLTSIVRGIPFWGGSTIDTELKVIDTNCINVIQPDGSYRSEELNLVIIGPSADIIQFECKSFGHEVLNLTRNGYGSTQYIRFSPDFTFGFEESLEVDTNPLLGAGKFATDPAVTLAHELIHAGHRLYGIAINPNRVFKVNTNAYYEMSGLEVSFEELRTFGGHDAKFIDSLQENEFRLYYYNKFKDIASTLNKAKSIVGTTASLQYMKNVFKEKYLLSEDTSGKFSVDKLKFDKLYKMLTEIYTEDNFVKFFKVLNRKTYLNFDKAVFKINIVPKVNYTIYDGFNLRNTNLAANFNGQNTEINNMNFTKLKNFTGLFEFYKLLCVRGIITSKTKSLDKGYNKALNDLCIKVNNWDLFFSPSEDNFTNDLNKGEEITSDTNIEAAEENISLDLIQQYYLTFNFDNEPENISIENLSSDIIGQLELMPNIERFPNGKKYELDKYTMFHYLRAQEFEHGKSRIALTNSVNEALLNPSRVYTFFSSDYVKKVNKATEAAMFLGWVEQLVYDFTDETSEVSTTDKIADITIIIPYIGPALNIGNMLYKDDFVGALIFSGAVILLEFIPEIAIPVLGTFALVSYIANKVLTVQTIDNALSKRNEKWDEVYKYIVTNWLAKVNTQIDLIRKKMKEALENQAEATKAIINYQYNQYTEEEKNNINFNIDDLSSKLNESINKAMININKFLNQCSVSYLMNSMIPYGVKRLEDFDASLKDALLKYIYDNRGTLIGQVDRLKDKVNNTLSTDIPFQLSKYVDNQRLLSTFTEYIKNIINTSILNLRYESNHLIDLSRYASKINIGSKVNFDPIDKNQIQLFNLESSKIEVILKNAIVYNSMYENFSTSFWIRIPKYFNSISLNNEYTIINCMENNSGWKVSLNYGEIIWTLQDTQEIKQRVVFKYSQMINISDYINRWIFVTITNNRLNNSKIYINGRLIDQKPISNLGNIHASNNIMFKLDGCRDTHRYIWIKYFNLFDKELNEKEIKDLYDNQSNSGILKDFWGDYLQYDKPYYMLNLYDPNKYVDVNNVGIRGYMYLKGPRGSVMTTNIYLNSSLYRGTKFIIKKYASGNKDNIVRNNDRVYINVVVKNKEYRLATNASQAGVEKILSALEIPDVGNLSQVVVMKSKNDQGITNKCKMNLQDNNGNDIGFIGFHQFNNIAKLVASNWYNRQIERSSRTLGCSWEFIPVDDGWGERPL

[3] = target: Lethal factor (Bacillus anthracis) (UniProt P15917); assay: Bacillus anthracis lethal factor inhibition, microsphere flow cytometry protease assay, validation at 10 µM (AID 588461); conditions: multiplex microsphere protease cleavage assay, active compounds read high
Chain of Lethal factor (Bacillus anthracis) (P15917 whole entry, looked up): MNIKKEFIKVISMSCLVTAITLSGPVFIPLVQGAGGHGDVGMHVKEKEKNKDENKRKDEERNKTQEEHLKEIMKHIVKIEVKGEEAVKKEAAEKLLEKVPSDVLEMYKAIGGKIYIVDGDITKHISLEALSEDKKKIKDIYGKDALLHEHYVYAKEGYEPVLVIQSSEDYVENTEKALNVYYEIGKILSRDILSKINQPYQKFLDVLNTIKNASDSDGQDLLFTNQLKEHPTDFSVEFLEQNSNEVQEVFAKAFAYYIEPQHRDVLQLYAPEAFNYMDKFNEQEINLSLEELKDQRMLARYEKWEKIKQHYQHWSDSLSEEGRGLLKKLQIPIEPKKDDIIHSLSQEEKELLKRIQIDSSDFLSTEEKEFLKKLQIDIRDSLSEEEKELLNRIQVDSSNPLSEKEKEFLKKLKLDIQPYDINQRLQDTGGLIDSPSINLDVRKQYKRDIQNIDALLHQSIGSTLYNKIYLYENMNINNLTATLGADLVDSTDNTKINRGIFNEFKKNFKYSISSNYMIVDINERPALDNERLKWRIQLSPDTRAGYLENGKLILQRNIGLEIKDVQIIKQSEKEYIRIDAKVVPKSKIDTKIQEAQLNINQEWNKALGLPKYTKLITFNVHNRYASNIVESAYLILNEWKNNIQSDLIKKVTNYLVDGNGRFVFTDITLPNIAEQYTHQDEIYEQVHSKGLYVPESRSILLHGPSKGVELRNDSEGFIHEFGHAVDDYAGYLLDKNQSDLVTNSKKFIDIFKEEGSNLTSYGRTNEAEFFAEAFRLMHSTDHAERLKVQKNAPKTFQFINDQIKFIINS

Measured: inhibition

CCOC(=O)c1oc2cc(O)cc(C)c2c(=O)c1-c1cscn1
inactive: [1] 1.4% | [2] 1.8% | [3] -2.6%

CCc1ccc(/C=C2\Oc3cc(OC(=O)N4CCOCC4)ccc3C2=O)cc1
inactive: [1] 0.7% | [2] -0.2% | [3] 0.7%

c1ccc(Cn2nnc3cnccc32)cc1
inactive: [1] 3.6% | [2] -0.8% | [3] 1.4%

CCOC(=O)c1ccc(NC(=S)NCCc2ccccc2F)cc1
inactive: [1] 4.9% | [2] 2.4% | [3] -2.3%

CSCC[C@H](NC(=O)NC1CCCC1)C(=O)O
inactive: [1] 0.9% | [2] 0.2% | [3] -0.2%

O=Cc1ccc(N2CCCCC2)cc1
inactive: [1] -0.8% | [2] -0.3% | [3] -1.6%

CN(C)CCC(c1ccc(Br)cc1)c1ccccn1 (configuration not stated)
inactive: [1] 1.3% | [2] -0.7% | [3] -8.1%

c1ccc(Nc2cccc3c(Nc4ccccc4)cccc23)cc1
inactive: [1] -3.6% | [2] -3% | [3] -25.4%

CC(=O)[C@@]1(O)CC[C@H]2[C@@H]3C[C@H](C)C4=CC(=O)C=C[C@]4(C)[C@@]3(F)[C@@H](O)C[C@@]21C
inactive: [1] -1.5% | [2] -1.1% | [3] 5.2%

CC(C)(C)NCC(O)c1cc(O)cc(O)c1 (configuration not stated)
inactive: [1] -5.4% | [2] 0.7% | [3] 3.9%

O=C(NCC1CCCO1)c1ccc(OC2CCN(C(=O)C3CC3)CC2)cc1 (configuration not stated)
inactive: [1] 0.8% | [2] 0.5% | [3] -2.8%

O=C(O)/C=C/c1cnc[nH]1
inactive: [1] 1.9% | [2] -0.2% | [3] -0.5%

Nc1ccc(S(N)(=O)=O)cc1N
inactive: [1] 1.4% | [2] -2.7% | [3] -20%

CS(=O)c1ccccc1O (configuration not stated)
inactive: [1] 1.4% | [2] 0% | [3] -9.2%

O=C(Nc1ccc(C(=O)NC2CCCCC2)cc1)c1cccnc1
inactive: [1] 0.1% | [2] -1.5% | [3] -12.6%

Cc1ccc(-c2nnc(-c3ccc4c(c3)OCO4)o2)cc1
inactive: [1] -1% | [2] -0.1% | [3] -8%

O=C(/C=C/Sc1ccccc1)c1ccccc1
inactive: [1] -0.5% | [2] -0.8% | [3] -4.1%

O=C(OCCN1CCCC1)C1(c2ccccc2)CCCC1
inactive: [1] -3.9% | [2] -2.9% | [3] 2.6%

C[N+](C)(C)CCOP(=O)([O-])OC[C@H](O)CO
inactive: [1] 1.7% | [2] -0.4% | [3] 3.2%
